Activity calls are given as the source filed them. The call rests on the fitted dose curve; in most records, active means well fitted curve in the direction sought with a large enough effect in the repeat runs; inconclusive means weak or mixed curves; inactive means flat fitted curve, though single readings scatter.

One experiment is described as follows: qHTS assay to test for compound auto fluorescence at 460 nm (blue) in HEK293 cell free culture (AID 720681). To be noted: cell-free medium, autofluorescence 405/460 nm (blue); series mostly up to 91.3 µM. An outline of the steps: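 Test compounds were pinned into cell-free culture medium (DMEM with 10% FBS) and fluorescence was read directly at Ex/Em 405/460 nm. Signals were expressed as fluorescence equivalents of triamterene, with DMSO vehicle as control.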
Consider `C/C(=C\c1ccccc1)[N+](=O)[O-]`, for which the compound was classed as inactive. Still for that read-out and setting: the same measure for `COCCOCCO`: “inactive”; for `Clc1cccc(SC2CCNCC2)n1`: “inactive”.

On to `CC(C)(C)C(O)C(Oc1ccc(Cl)cc1)n1cncn1` (stereo not drawn), for which the outcome was inactive.

With `O=C(Nc1ccccc1)Nc1ccnc(Cl)c1`, the outcome was inactive. The same measure, in the same setting: the same measure for `C=CC(=O)OCC(C)O` (stereo not drawn): “inactive”; for `O=C(O)CC(Cl)C(=O)O` (stereo not drawn): “inactive”; for `C=CCN1CC[C@]23c4c5ccc(O)c4O[C@H]2C(=O)CC[C@@]3(O)[C@H]1C5`: “inactive”. For the compound `O=C(O)C1(c2ccc3c(c2)OC[C@H](Cc2ccc(-c4ccccc4)cc2)[C@H]3O)CCCC1`, the compound was classed as inactive.

Another experiment in a line: qHTS assay to test for compound auto fluorescence at 535 nm (green) in HEK293 cell free culture (AID 720682). To be noted: cell-free medium, green autofluorescence 485/535 nm; series mostly up to 91.3 µM. In outline: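 Each library compound, or DMSO control, is added by pintool to medium alone, comprising DMEM and 10% FBS. Emission at 535 nm following 485 nm excitation is quantified against fluorescein.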
For the compound `CS/C(C)=N/OC(=O)N(C)SN(C)C(=O)O/N=C(\C)SC`, the compound was called inactive. The same measure, in the same setting: the same measure for `[CH3][Sn]([CH3])([Cl])[Cl]`: “inactive”; for `O=C=Nc1ccc(Cl)cc1`: “inactive”; for `COP(=S)(Oc1cc(Cl)c(Br)cc1Cl)c1ccccc1` (stereo not drawn): “inactive”. The same measure, in the same setting: the same measure for `CC(C)(C)c1cc([N+](=O)[O-])cc([N+](=O)[O-])c1O`: “inactive”.

In the case of `CCCCC(O)(Cn1cncn1)c1ccc(Cl)cc1Cl` (stereo not drawn), the outcome was inactive. Still for that read-out and setting: the same measure for `Clc1cccc2ccccc12`: “inactive”; for `Cl/C=C\C[N+]12CN3CN(CN(C3)C1)C2`: “inactive”. The same measure, in the same setting: the same measure for `O=C1C(=O)c2cccc3cccc1c23`: “inactive”; for `CC1(C)CCC(Cc2ccc(Cl)cc2)C1(O)Cn1cncn1` (stereo not drawn): “inactive”.

Turning to `CO/N=C(/C(=O)OC)c1ccccc1COc1ccccc1C`, the compound was called inactive. For `O=C(NC(=O)c1c(F)cccc1F)Nc1ccc(OC(F)(F)C(F)OC(F)(F)F)c(Cl)c1` (stereo not drawn), the call was inactive. Still for that read-out and setting: the same measure for `O=C1c2ccccc2C(=O)C1C(=O)C(c1ccccc1)c1ccccc1`: “inactive”; for `O=C1CN=C(c2ccccc2)c2cc(Cl)ccc2N1CC1CC1`: “inactive”.

Values taken from PubChem BioAssay (Tox21).
